Active and inactive are the calls of the source.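 Rule for the calls: active = growth inhibition above 50% at the single 2 µM test dose, taken to imply half-maximal potency below 2 µM; inactive = the rest.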
Test: antimalarial activity against Dd2 strain (AID 2302);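 note: 0% = DMSO untreated growth and 100% = chloroquine plus artemisinin killed control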
Settings: P. falciparum Dd2 in RBCs, LDH growth readout, 72 h; at 2 µM; stronger effect = higher value

| SMILES | growth inhibition |
| --- | --- |
| CC[C@H](C)CNC(=O)c1cncc(-c2ccc(CNCCOc3ccccc3)cc2)c1 | 0% (inactive) |
| COc1cccc(NC(=O)Nc2ccc(C)c(-c3ccc(C(=O)Nc4ccncc4)cc3)c2)c1 | 64% (active) |
| CCCNCc1c(O)ccc2c(CNCCC)c(O)ccc12 | 9% (inactive) |
| Clc1ncnc2ncn(Cc3cccc(Br)c3)c12 | 56% (active) |
| CCN(CC)CCN(Cc1ccc(-c2ccc(C(F)(F)F)cc2)cc1)C(=O)c1ccc(-c2ccc(NC(=O)OC)cc2C)cc1 | 42% (inactive) |
| CCNc1cc(C)nc(Nc2ccc(NC(=O)c3ccccc3)cc2)n1 | 63% (active) |
| Cc1cccc2[nH]c(-c3cccc(-c4ccc(C(=O)NCc5ccccc5S(C)(=O)=O)cc4)c3)nc12 | 27% (inactive) |
| CO/C(=C\C=C\c1cc2cc(Cl)c(Cl)cc2[nH]1)C(=O)NCCCCN1CCN(c2ccccc2OC)CC1 | 96% (active) |
| COc1ccc(CNC2CCN(C)CC2)cc1-c1cccc(S(=O)(=O)NCc2ccccc2)c1 | 7% (inactive) |
| O=C(c1cccc(Br)c1)N1CCN(c2ccc([N+](=O)[O-])c(NC3CC3)c2)CC1 | 100% (active) |
| CN(C)CCNc1cc(-c2ccc3ccccc3c2)nc2ccccc12 | 58% (active) |
| CC1(C)N=C(N)N=C(N)C1c1ccc(Cl)cc1 (stereo unspecified) | -2% (inactive) |
| CCCCCCCc1c2c(C)c(C(=O)OCC)nc-2cc2n1CC(C)=C2C | 10% (inactive) |
| COc1ccccc1Oc1c(N(C)S(=O)(=O)c2ccc(C(C)C)cc2)nc(C(F)(F)F)nc1N(C)S(=O)(=O)c1ccc(C(C)C)cc1 | 98% (active) |
| Cc1ccc(CN2CCCN(Cc3cccc(C(=O)Nc4ccc(C(C)(C)C)cc4)c3)CC2)s1 | 4% (inactive) |
| CCN(CC)C(=NCCCCCCN=C(NC(N)=NCc1ccc(Cl)cc1Cl)N(CC)CC)NC(N)=NCc1ccc(Cl)cc1Cl | 99% (active) |
| CCCNCc1ccc(-c2ccc(CN(Cc3cccs3)C(=O)C3CCN(C)CC3)cc2)nc1 | 35% (inactive) |
| O=C(Nc1cccc(-c2cccc(-c3nc4ccc(C(F)(F)F)cc4[nH]3)c2)c1)c1ccncc1 | 61% (active) |

| SMILES | growth inhibition |
| --- | --- |
| CN(C)CCNC(=O)c1cccc(-c2cnc3ccc(NCc4ccc(Cl)c(Cl)c4)nn23)c1 | 53% (active) |
| CC(C)(C)S[C@H]1S[C@H](SC(C)(C)C)[C@@H](OC(=O)c2ccccc2)C(OC(=O)c2ccccc2)[C@H]1OC(=O)c1ccccc1 (stereo partly specified) | 45% (inactive) |
| COC(=O)Cn1c(C2CCN(CC3CCN(C(=O)/C=C/c4ccc(Cl)c(Cl)c4)CC3)CC2)nc2ccccc21 | 2% (inactive) |
| N#CCCN1CCN(Cc2cccc(-c3ccc(-c4nc5ccccc5[nH]4)s3)c2)CC1 | 8% (inactive) |
| COc1ccc(-c2cccc(NC(=O)c3ccc(Cl)cc3)c2)cc1CN1CCNCC1 | 22% (inactive) |
| CCCCCCOc1ccc(C(=O)N(Cc2ccccc2)c2c(-c3ccccc3)nc3cc(C)ccn23)cc1 | 96% (active) |
| Fc1cccc(COc2ccc(-n3ccc4c(NCCCn5ccnc5)ncnc43)cc2Cl)n1 | 29% (inactive) |
| COc1ccc(O)c(C(=O)c2cc(C(=O)NC3CCCCC3)c(=O)n(C3CCCCC3)c2)c1 | 62% (active) |
| Cc1ccc(N(CCC(=N)N)Cc2ccccc2)cc1 | 95% (active) |
| CC(C)Oc1ccccc1-c1csc(C(=O)NCC2CCN(Cc3ccc(C(C)(C)C)cc3)C2)c1 (stereo unspecified) | 45% (inactive) |
| O=C1COc2ccc(CNC3CCC(O)(CCc4ccnc5cc6c(cc45)OCCO6)CC3)nc2N1 (stereo unspecified) | -1% (inactive) |
| C#CCCC(=O)Nc1cccc(-c2cccc(-c3nc4ccc(C(F)(F)F)cc4[nH]3)c2)c1 | 45% (inactive) |
| CC(=O)Oc1ccc(C(=O)Oc2ccccc2C#CC#N)cc1OC(C)=O | 61% (active) |
| Cc1[nH]c(C)c(-c2ccc(-c3cccc(OC(F)(F)F)c3)nc2)c(=O)c1Cl | 97% (active) |
| FC(F)(F)c1ccc2nc(-c3ccc(-c4ccc(CNCCN5CCNCC5)cc4)s3)[nH]c2c1 | 79% (active) |
| CCCCCCP(=O)(COc1ccc(CCN(CC(O)COc2cccc3[nH]c(C(N)=O)cc23)CC(O)COc2cccc3[nH]c(C(N)=O)cc23)cc1)OCCCC (stereo unspecified) | 97% (active) |
| C[C@@H]1CN(c2cnn(C/C=C/c3ccc(NC(=O)c4ccc(Cl)cc4)cc3)c(=O)c2Cl)C[C@H](C)N1 | 82% (active) |
| Cc1noc(C)c1-c1cccc(CNCc2cccc(-c3cccc(-c4nc5c(C)cccc5[nH]4)c3)c2)c1 | 66% (active) |
